Screens (PubChem)
A selection: hits, their analogues and other compounds. The true share with any hit is near 3.5%.
MITF inh: human MITF inhibition, primary screen; inhibition, % at 2.6 µM; AlphaScreen MITF homodimerization, bead proximity signal; AID 1259374; 650,000 compounds, 0.91% hits; in the data active means inhibition above about 50%;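 further: 0% = vehicle wells with protein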
TEAD-YAP inh: TEAD-YAP interaction inhibition; 640,000 compounds, 1.4% hits; inhibition, % at 9.12 µM; HEK-TIYL cells, TEAD-Gal4/YAP UAS-luciferase luminescence; AID 1259422; in the data active means inhibition above about 32%;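 further: 0% = median of test compound wells and 100% = reference inhibitor wells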
FBW7 act: human FBW7 E3 ligase activation, primary screen; Q969H0; AlphaScreen FBW7–phospho-cyclin E peptide binding, activator screen; normalized activity (activation), % at 26.1 µM; 650,000 compounds, 0.13% hits; AID 1259310; in the data active means normalized activity above about 1.9%;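 further: purified mutant Fbw7 with reduced substrate affinity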
GPR151 activ: human GPR151 activation | 650,000 compounds, 1% hits | AID 1508602 | PathHunter beta-arrestin GPR151 cells, luminescence | Q8TDV0 | activation, % at 11.2 µM; in the data active means activation above about 4.9%;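 further: 0% = median of compound wells and 100% = cells with positive control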
GPR151 confirm: human GPR151 activation, confirmation screen; shares compounds with GPR151 activ; GPR151 PathHunter beta-arrestin cells, luminescence, 90 min; % of EA-reagent control over plate median; activation, % at 11.2 µM; 6,700 tested, under 10 active;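 active means mean percent activation across replicates above the confirmation screen cutoff of 4.91%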
GPR119 ag: counter-screen for GPR151 activators: effect on human GPR119; shares compounds with GPR151 activ; GPR119 PathHunter beta-arrestin cells, luminescence, 90 min; 0 = compound-well median, 100 = enzyme-acceptor control; activation, % at 11.2 µM; 6,700 compounds, 0.3% hits;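 active means mean percent activation in the counterscreen above 29.09%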;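 further: counterscreen on off-target GPR119 to flag nonselective hits from the GPR151 activator screen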
Target sequence (Q8TDV5 whole entry, looked up): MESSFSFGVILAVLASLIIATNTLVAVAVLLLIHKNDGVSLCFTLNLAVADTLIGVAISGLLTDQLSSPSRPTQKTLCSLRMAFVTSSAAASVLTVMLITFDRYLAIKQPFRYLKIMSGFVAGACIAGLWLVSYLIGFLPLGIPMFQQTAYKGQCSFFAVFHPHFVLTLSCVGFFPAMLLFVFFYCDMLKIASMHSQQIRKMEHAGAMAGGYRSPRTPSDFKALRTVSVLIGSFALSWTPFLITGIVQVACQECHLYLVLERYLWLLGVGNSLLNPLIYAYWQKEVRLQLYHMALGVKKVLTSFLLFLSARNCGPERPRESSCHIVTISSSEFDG
Active calls of the source: *; / = no result shown; ! = not active in a repeat.

SMILES	MITF inh	TEAD-YAP inh	FBW7 act	GPR151 activ	GPR151 confirm	GPR119 ag
COc1ccc(C(=O)Nc2ccc(N3CCC(NCCc4cscn4)CC3)cc2)cc1	-9	-8	0	0	/	/
Fc1ccc(CNc2ccc3ncc(-c4ccc5c(c4)OCO5)n3n2)cc1	12	23	0	8.4*	0	4
COc1ccccc1N1CCN(C2CCCN(C(=O)c3cccnc3)C2)CC1 (centres undefined)	4	-4	0	1	/	/
O=C1CCCN1CCn1cnc2c(NCCN3CCOCC3)nc(Nc3nccc4ccccc34)nc21	6	-3	0	5.3*	0	-7
CCOc1cc(/C=N/NS(C)(=O)=O)ccc1O	11	15	0	9.0*	0	-6
Cc1ccccc1C(=O)NCc1ccc(F)cc1	3	0	0	-2	/	/
CCN(CCNC(=O)c1cc(C)nn1-c1ccccc1)c1ccccc1	13	-5	0	7.9*	0	-8
CCCc1nc2ccc([N+](=O)[O-])cc2c(=O)n1Cc1cccc([N+](=O)[O-])c1	8	0	0	-2	/	/
CCOC(=O)c1ccc(NC(=O)CN2C(=O)C(CC)SC(CC)C2=O)cc1 (centres undefined)	9	2	0	6.4*	0	6
O=C1c2ccccc2S(=O)(=O)N1CCN1c2cccc3cccc(c23)S1(=O)=O	3	4	0	0	/	/
Cc1ccc(S(=O)(=O)Nc2cccc(N(C)S(C)(=O)=O)c2)cc1	-12	-4	0	2	/	/
FC(F)(F)c1cccc(-c2cnnc(N3CCN(c4ccccn4)CC3)n2)c1	12	12	0	15*	0	9
N#Cc1ccc(COC(=O)c2ccccn2)cc1	28	7	0	5.0*	0	-5
COc1cccc(NC(=O)C2C3C=CC4(O3)C2C(=O)N(Cc2ccccc2)C4C(=O)NC2CCCCC2C)c1 (centres undefined)	0	-2	0	2	/	/
O=C(Nc1nc2ccccc2s1)c1ccc(N2C(=O)CCC2=O)cc1	-2	-50	0	0	/	/
COc1cccc(C(=O)Nc2cc(C(C)(C)C)ccc2C(C)=O)c1	15	6	1	5.2*	0	-9
Cc1nc(SC2CCCCC2=O)c(C#N)c(-c2cccs2)c1C(=O)Nc1ccccc1 (centres undefined)	3	8	0	5.1*	-1	-8
CC(C)c1ccc(OCC(=O)NNC(=O)C(C)(C)C)cc1	5	4	0	1	/	/
CCC(=O)NC(c1cccc([N+](=O)[O-])c1)c1ccc2cccnc2c1O (centres undefined)	17	4	-1	1	/	/
COc1ccc(NC(=O)C2CCCN(c3nn4c(=O)cc(C)nc4s3)C2)cc1Cl (centres undefined)	4	3	0	0	/	/
CCC1CN(CCNC(=O)Cn2ncc3ccccc32)Cc2cc(OC)ccc2O1 (centres undefined)	-1	-1	1	8.2*	1	12
COc1cccc(C=O)c1OS(=O)(=O)c1ccc(Cl)cc1	-5	11	0	1	/	/
Nc1ccc(C(=O)OCCCc2nc3cc4ccccc4cc3[nH]2)cc1	8	7	0	3	/	/
COc1ccc2c(c1)CC(C(=O)Nc1ccc(-c3ccnc(N)n3)cc1)CO2 (centres undefined)	-14	4	14*	5.2*	1	9
CC1(C)Cc2ccccc2/C(=C/C(=O)Nc2ccc(Cl)cc2)N1	5	-2	0	-1	/	/
SMILES	MITF inh	TEAD-YAP inh	FBW7 act	GPR151 activ	GPR151 confirm	GPR119 ag
CN(CCc1ccccn1)C(=O)c1ccc(N2CC3CC(C2)c2cccc(=O)n2C3)c(NC(=O)c2cccs2)c1 (centres undefined)	7	2	0	7.4*	-1	-3
CCn1cc(Br)c(C(=O)Nc2cccc(SC)c2)n1	-2	-25	0	6.4*	0	-7
CC(C)n1cnc2c(NCCO)nc(Nc3ccc(-n4ccnc4)cc3)nc21	8	-1	0	5.4*	-2	-10
O=C(c1cccc2ccccc12)N1CCN2C(=O)[C@@H]3CSCN3C(=O)[C@H]2C1	19	4	0	0	/	/
COC(=O)c1ccccc1NC(=O)CN(c1ccccc1OC)S(C)(=O)=O	-19	-1	0	-1	/	/
Cc1cc(NC(=O)Nc2ccc(F)cc2)c(=O)n(Cc2ccccc2Cl)c1	10	5	0	0	/	/
C[C@@H]1CC[C@H]2C(=O)O[C@@H](COc3ccc(C(C)(C)C)cc3)CN2[C@H]1c1ccc(Br)cc1	12	/	0	5.3*	1	-11
COc1ccc(-c2ocnc2C(=O)N2CCC(C(N)=O)CC2)cc1	5	2	1	0	/	/
CCOc1cccc2sc(NC(=O)C3=COCCO3)nc12	2	-17	0	6.6*	0	10
CN1CCN(C(=O)c2ccc(-c3nc(NCc4cccc(C(F)(F)F)c4)c4ncn(Cc5ccc(C(F)(F)F)cc5)c4n3)cc2)CC1	-4	0	0	11*	1	-7
CCCNC(=O)c1ccnc(NCCCN2CCCC2=O)c1	27	3	0	8.2*	-1	0
Cc1ccc(CNS(=O)(=O)c2cc(C(=O)Nc3ccc(C(C)C)cc3)ccc2F)cc1	13	4	0	5.8*	1	7
CC(C)[C@@H](CO)Nc1ccc2ncc(-c3cccc(N(C)C)c3)n2n1	11	4	0	0	/	/
Cc1cccc(C(=O)Nc2ccc3nc(N4CCCCC4)cc(C)c3c2)c1	-8	-7	0	5.8*	0	8
COc1cc(OC)c(OC)cc1/C=N/Nc1ccccn1	5	15	0	-1	/	/
COC(=O)c1c(NC(=O)CSc2nnc(C)s2)sc(C(C)=O)c1C	5	3	0	7.4*	0	7
COc1ccc(C#C[C@@H]2C=C[C@H](OC(C)=O)[C@@H](COC(C)=O)O2)cc1	-8	/	0	9.3*!	1	-5
CCc1ccccc1N(CC(=O)NC1CC2CCC1C2)S(C)(=O)=O (centres undefined)	8	0	0	5.6*	0	-2
CCc1ccc(C2=NN(C(=O)C(C)C)C(O)(C(F)(F)F)C2)cc1 (centres undefined)	4	1	0	1	/	/
CS(=O)(=O)N1CCC(Oc2cccc(C(=O)NCCCOc3cccnc3)c2)CC1	0	6	0	5.0*	0	5
Cc1cc(OCCCCN2CC(C)OC(C)C2)ccc1[N+](=O)[O-] (centres undefined)	40	12	0	2	/	/
COc1ccc(C(=O)N2CCN(c3cccc(C)c3C)CC2)cc1	6	1	0	1	/	/
Cc1ccc(S(=O)(=O)Nc2ccc(NC(=O)/C=C/c3ccc4c(c3)OCO4)cc2)cc1	17	7	0	7.6*	1	-8
O=C(O)c1cc([N+](=O)[O-])cc([N+](=O)[O-])c1N1CCN(CCO)CC1	17	8	0	5.3*	1	8
